Laboratory results taken from the supplement of paper PMC11417369.
The full ranking holds about 25,000 sequences; the median of “ln(normalized median fluorescence intensity)” is about 6.7, and the highest 2% start at about 10. The list comes from a sample in which the highest values are over-represented; it also holds similar and randomly drawn sequences.

Test system: PfHDP1 homeodomain (GST-tagged)
Experiment: gcPBM binding intensity (ln(normalized median fluorescence intensity)); higher = stronger DNA binding
Method in brief: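 Binding intensity is defined as the maximum Masliner-normalised natural-log median intensity across replicate spots for either probe orientation. It was measured on an Agilent 4 × 180k array of primer-extended double-stranded 36-bp intergenic genomic probes and negative controls, to which GST-tagged P. falciparum DNA-binding domains made in E. coli were applied for 1 h in 1× PBS with 1% milk, 0.2 mg/ml BSA, 0.5% salmon testes DNA and 0.03% Triton X-100. Detection was by Alexa488 anti-GST antibody and scanning at 488 nm.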

Row | Sequence | gcPBM binding intensity (ln)
1 | TAAGTAATAGTTTGTGCACACTCAAGTATATCATAT [CACACA_site4035] | 11.1
2 | TCTACTATTATATATTGTACAAATGATACTTATATT [XGTACX_site1819] | 6.61
3 | GTTCAATCGGGTGTTACTTCAAACAAGGAACAACAA [TGCATGCA_negctrl_site471] | 6.16
4 | TTTAGTTTTTATATAGCACACATATTGTGATTATGT [CACACA_site8316] | 6.82
5 | TTTATATTTTAAAAAATAATATTATGTATTTTTAAA [TGCATGCA_negctrl_site507] | 6.01
6 | TTAACTTTTTTATATGCACACATAAACAAGGATATA [CACACA_site8932] | 10.1
7 | TATTTTAGTAAAGGTGGTACTTTTAAGTTCATGTAT [XGTACX_site1854] | 6.23
8 | CTTAAATTTTTAAATACACACATACACCCATACACA [CACACA_site4461] | 7.25
9 | GTCTCCTTTATTTTTGGTACAGATAAGATAAAAGGA [XGTACX_site1591] | 6.46
10 | TTATGTCATAAATGCACACATATATAAATACAGATA [CACACA_site4959] | 10.3
11 | GGTATTTTCACATATAGTACACAAAAATAAAATAAA [XGTACX_site2139] | 6.68
12 | TTTTTATATTTTTGCACACATTCTTTACTCTTCAAA [CACACA_site2210] | 10.4
13 | CATATAAATACATGCACACAAAAATATCAATACATT [CACACA_site2392] | 8.76
14 | TTCATGCTTATATGTGCACACACAAAAGAAAAGAAA [CACACA_site1656] | 10.8
15 | TTTTTCATAAAACACACACACAAAAATAATGTGGAA [CACACA_site3687] | 6.56
16 | TTTTTTTTTTTTTTTTGTACTCATATCTACTATCAT [XGTACX_site274] | 6.44
17 | GCACTAAAAAAATAAACACACAGATTTATATAATAT [CACACA_site1381] | 6.5
18 | GTAGACATTATAATGGTGCAAAAAAATTAACAAAAA [GTGCAC_site9891] | 10.6
19 | ATATATATATATTGCACACATATAAATATATATATT [CACACA_site807] | 10.6
20 | GGATGCACACAAAAGGGTACATAAGAAAAAAACAGG [XGTACX_site8570] | 9.42
21 | TTTTTTGTTAAGTTGGTGCAAACAATAGTTATTGAC | 10.7
22 | TTGTGTTATCCTTTTTTAGATCAACTATTTTTATTC [CACACA_negctrl_site145] | 6.32
23 | TAAATTATATTATGCACACTTAAAAATATATTTAAC [CACACA_site3512] | 9.29

Row | Sequence | gcPBM binding intensity (ln)
24 | AAAGTAAAAAAAAAAACATGCACATATTTACTTTAT [TGCATGCA_site849] | 7.94
25 | TTTATTTATATAATTACACACATATATACACAAATG [CACACA_site8903] | 6.83
26 | AATAAAAAAATATATTGTACTAATAATTATATGTTT [XGTACX_site2246] | 6.47
27 | TAAAAAATAAATATATGTACATATTTATTTTTTTTT [XGTACX_site850] | 6.19
28 | ATGTTGCACAATGTTACACACACAATATATATCGTT [CACACA_site4833] | 10.7
29 | ATTTTTGTAATTATTTGTACACATTTATTTATGTGT [XGTACX_site1864] | 6.76
30 | AACTGAGAAACCGAAGTGCAATATGTATATATACAT | 9.08
31 | TTTTTATTTTCATATGTGCACTTATATATATATATA | 10.2
32 | ATCATTTGCATACGCACACACACATAAAAAGAAAAA [CACACA_site355] | 8.44
33 | TTTTATCACATTATTGCACACACATAAAGAAAAAAA [CACACA_site8922] | 9.63
34 | TATATGAAAATGTTCATACACACATAAAAAAAAAAA [CACACA_site3237] | 6.41
35 | TTACATATATTGGGGTGTACATATATTTTCCTTCAC [XGTACX_site6224] | 7.35
36 | CTATTTAAAATTTGAACACACATTATTTATTTTAAA [CACACA_site3114] | 6.41
37 | AAAATGCATTTGATGTGTACGCATTATAAAGAACAA [XGTACX_site4203] | 7.39
38 | ATACTGTATAGTCGCACACAAAAATATAAAATATTT [CACACA_site6004] | 6.65
39 | TATGTATTTTTATGCACACATGCGTGGCTTATATAA [CACACA_site387] | 10.5
40 | ATATTAAGTTTTATTACACACTCTCAATTTTTATTT [CACACA_site4206] | 6.63
41 | CCTTTCCTTTTATAAGTGCATATAACAAATGTATAC [GTGCAC_site9872] | 8.03
42 | TTTAAAAAATTATATTCACACACATACACATATATA [CACACA_site8076] | 6.95
43 | AAATGTGTTAATGTGCGTACACATATATATAATATT [XGTACX_site2792] | 6.66
44 | TTTTGTTTAGTGTATTGTACAATATATCTTTATTTT [XGTACX_site5163] | 6.52
45 | CATTTATATAAAGAATGTACACACAGAAATGCACAC [XGTACX_site4718] | 9.03
